Sampled rows, rich in hits. Any-hit rate of the full collection: about 12%.
HP1b binding inh – HTS for Inhibitors of HP1-beta Chromodomain Interactions with Methylated Histone Tails; Chromobox protein homolog 1 (Homo sapiens), P83916; AlphaScreen HP1-beta / biotin-H3K9me3 peptide binding; Potency, µM (top dose mostly 114 µM), most hits filed as inhibitors; 390,000 tested, 0.56% active; AID 540317, 2011; note: nearly all actives have a fitted effect of over 70% in size
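Compound inhibition of the preformed complex between 50 nM HP1-beta and 50 nM biotinylated H3K9me3 peptide was read by AlphaScreen. Buffer was PBS pH 7.4 with 0.01% Tween-20. Incubations ran 30 min at room temperature, with 10 ug/mL donor/acceptor beads.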
BAZ2B inh – qHTS Assay for Inhibitors of BAZ2B. AlphaScreen BAZ2B-H3K14Ac peptide displacement. Potency, µM (titrated, usually from 114 µM), usual class: inhibitors. Bromodomain adjacent to zinc finger domain protein 2B (Homo sapiens), Q9UIF8. 360,000 tested, 4.4% active; note: nearly all actives have a fitted effect of over 60% in size
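Multi-concentration screen (max 110 uM) measuring displacement of acetylated histone H3 peptide from BAZ2B by AlphaScreen, using 50 nM protein, 50 nM peptide and 10 ug/mL streptavidin donor plus Ni-chelate acceptor beads.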
JMJD2A Tudor inh – qHTS Assay for Inhibitors of JMJD2A-Tudor Domain | Lysine-specific demethylase 4A (Homo sapiens), O75164 | 390,000 tested, 4.4% active | Potency, µM (highest dose often 114 µM), hits mostly inhibitors | AlphaScreen JMJD2A-Tudor / H3K4me3 peptide binding; note: nearly all actives have a fitted effect of over 50% in size
Sfp inh – qHTS Assay for Inhibitors of Bacillus subtilis Sfp phosphopantetheinyl transferase (PPTase). 4'-phosphopantetheinyl transferase ffp (Bacillus subtilis), Q9F4F7. Biochemical Sfp PPTase activity, qHTS. Potency, µM, hits mostly inhibitors. 310,000 tested, 3.5% active;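 note: the enzyme is Sfp with the accession as filed and its product quenches rhodamine fluorescence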
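Fluorescence-quenching assay: 15 nM Sfp-PPTase preincubated 15 min at room temperature with compound, then 5 uM rhodamine-CoA and 12.5 uM BHQ-2-labelled YbbR peptide added. Fluorescence (ex 525/em 598 nm) read at start and after 30 min; difference gives rate.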
G9a block – qHTS Assay for Inhibitors of Histone Lysine Methyltransferase G9a; 350,000 tested, 8.8% active; Histone-lysine N-methyltransferase EHMT2 (Homo sapiens), Q96KQ7; Potency, µM (titrated, usually from 102 µM), actives largely listed as inhibitors; G9a H3K9 monomethylation, AlphaScreen, 2 h; note: nearly all actives have a fitted effect of over 75% in size
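AlphaScreen detection with an anti-monomethyl H3K9 antibody quantified product after a 2 h room-temperature reaction containing 500 nM biotinylated H3K9 peptide, 20 µM SAM and 20 nM enzyme, which had been preincubated 15 min with compound.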
PLK1 PBD inh – qHTS for Inhibitors of PLK1-PDB (polo-like kinase 1 - polo-box domain): Primary Screen; Plk1 PBD binding of FITC phosphopeptide, fluorescence polarization; AID 720504, 2013; 360,000 tested, 2.8% active; Potency, µM, hits mostly inhibitors; note: series mostly up to about 57 µM; nearly all actives have a fitted effect of over 65% in size
Target sequence (P53350 whole entry, looked up, the tested form may be a part): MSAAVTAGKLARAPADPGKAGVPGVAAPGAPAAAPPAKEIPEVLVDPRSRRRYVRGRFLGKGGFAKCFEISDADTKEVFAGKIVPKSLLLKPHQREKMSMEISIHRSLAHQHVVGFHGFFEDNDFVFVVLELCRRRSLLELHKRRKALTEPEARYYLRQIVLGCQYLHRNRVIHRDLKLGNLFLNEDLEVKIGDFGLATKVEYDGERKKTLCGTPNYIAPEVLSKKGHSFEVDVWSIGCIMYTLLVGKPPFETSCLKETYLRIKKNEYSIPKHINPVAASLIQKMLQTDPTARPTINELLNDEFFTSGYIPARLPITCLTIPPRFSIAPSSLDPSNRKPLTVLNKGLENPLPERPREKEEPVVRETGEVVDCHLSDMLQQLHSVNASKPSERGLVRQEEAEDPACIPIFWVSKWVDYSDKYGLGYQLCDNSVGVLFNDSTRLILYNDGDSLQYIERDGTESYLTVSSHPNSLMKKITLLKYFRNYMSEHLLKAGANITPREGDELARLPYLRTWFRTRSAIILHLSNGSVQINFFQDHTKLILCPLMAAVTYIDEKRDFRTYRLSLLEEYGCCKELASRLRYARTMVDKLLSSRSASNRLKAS
Large screens that a line does not name were inactive. Calls come from the whole dose curve; as a rule, active = well fitted curve in the direction sought with a large enough effect; inconclusive = small, poorly fitted or top-dose-only effect, or another doubt; inactive = no such curve, though single readings can be large; an effect the other way counts as inactive or inconclusive.

Cc1ccc(-n2nc3cc(C)c(NC(=O)COc4ccccc4)cc3n2)cc1	none (no result: Sfp inh, PLK1 PBD inh)
O=C(Nc1ccncc1)Nc1ccccn1	none
N#CC1=C2Sc3ccccc3N2CCCC1=O	none
CCOC(=O)N1CCC2(CC1)NCCc1c2[nH]c2ccccc12	G9a block inconclusive
COc1cc2c(cc1OC)/C(=C/C(=O)c1ccccc1)NCC2	BAZ2B inh inconclusive, JMJD2A Tudor inh inconclusive, G9a block inconclusive
COCCN(C(=O)c1ccc(N2CCCC2=O)cc1)c1c(N)n(Cc2ccccc2)c(=O)[nH]c1=O	G9a block 7.9µM (no result: Sfp inh)
O=C(Oc1cccc2cccnc12)c1cccc([N+](=O)[O-])c1	BAZ2B inh 16µM, JMJD2A Tudor inh 50µM
CCCCNC(=O)Cn1c(SCc2cccc(C)c2)nc2ccncc21	none (no result: BAZ2B inh, Sfp inh, G9a block, PLK1 PBD inh)
COc1ccc(C(=O)Nc2sc3c(c2C#N)CCN(C(C)=O)C3)cc1	G9a block 50.1µM (no result: BAZ2B inh)
N#Cc1ccccc1Cn1c(=O)n(-c2ccccc2)c(=O)c2c3c(sc21)CCC3	none (no result: Sfp inh, PLK1 PBD inh)
CCOc1cc(C(=O)OCC(=O)NCc2ccco2)cc(OCC)c1OCC	HP1b binding inh inconclusive, BAZ2B inh 28µM, JMJD2A Tudor inh 56µM, G9a block 50µM
O=C(COC(=O)c1ccc(OC(F)(F)F)cc1)Nc1ncccn1	JMJD2A Tudor inh 56µM (no result: BAZ2B inh, Sfp inh, G9a block)
O=C(Nc1ccc(Cl)cc1)N1CCSC1=NCc1ccccc1	none
CC1(C)CC(NC(=O)CCc2nnc(CCCCc3ccccc3)o2)CCO1 (stereo not given)	none
O=C(CN1C(=O)/C(=C\c2ccco2)SC1=S)Nc1ccc(O)cc1C(=O)O	BAZ2B inh 40µM, Sfp inh 56µM, PLK1 PBD inh 17µM
O=C(Nc1ccc(S(=O)(=O)N2CCOCC2)cc1)c1ccc(Cl)c([N+](=O)[O-])c1	JMJD2A Tudor inh inconclusive, PLK1 PBD inh 27µM (no result: BAZ2B inh, Sfp inh, G9a block)
COc1ccccc1N1CCN(CC(O)COc2ccc(C)cc2C(C)(C)C)CC1 (stereo not given)	HP1b binding inh inconclusive, BAZ2B inh 32µM, JMJD2A Tudor inh inconclusive, G9a block 14µM (no result: Sfp inh, PLK1 PBD inh)
COc1ccc(-c2cnc3c(NC(C)=O)cc(-c4ccsc4)cn23)cc1OC	PLK1 PBD inh 24µM (no result: HP1b binding inh, BAZ2B inh, JMJD2A Tudor inh, Sfp inh, G9a block)
CCOC(=O)c1c(CSc2ccccc2)n(C)c2ccc(O)c(CN3CCOCC3)c12	BAZ2B inh 35.5µM, G9a block 39.8µM
O=C1NC(=O)C2(CCCC2C(=O)O)N1 (stereo not given)	none (no result: BAZ2B inh, Sfp inh, G9a block)
COc1ccc(NC(=S)Nc2ccccc2)c(OC)c1	G9a block 16µM
COC(=O)c1cc(NS(=O)(=O)c2ccc(NCc3cccnc3)c([N+](=O)[O-])c2)cc(C(=O)OC)c1	none
CCCCNC(=O)c1cc2c(C)cc(C)cc2[nH]1	G9a block 50.1µM
CN(C)CCCN(C(=O)c1ccc2c(c1)CCCC2)c1nc2c(F)cccc2s1	HP1b binding inh inconclusive, BAZ2B inh inconclusive, JMJD2A Tudor inh 45µM, Sfp inh 40µM, G9a block inconclusive
COc1ccc(/C=C/C(=O)c2cc(F)ccc2OC(=O)c2ccccc2)cc1OC	none (no result: BAZ2B inh, Sfp inh, G9a block)

From PubChem
